Compounds with a hit are over-represented: about 11% of the library has one in this group of screens.
HCV inh: HCV inhibition. Huh7.5.1 HCVcc-Cre infection, luciferase reporter, 44 h. Potency, µM (series often up to 41.8 µM), most hits filed as inhibitors. 340,000 compounds, 3.4% hits
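Cells (1,000/well) were plated 4 h before compound, then infected with HCVcc-Cre virus (~0.5 moi). After 44 h further culture, infection was read as luciferase luminescence following a 15 min substrate incubation at room temperature.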
AmpC inh detg: AmpC beta-lactamase inhibition with detergent present | P00811 | AID 485294 | AmpC hydrolysis of nitrocefin, absorbance 480 nm, 0.01% Triton | 370,000 compounds, 0.041% hits | Potency, µM (highest dose often 114 µM), hits mostly inhibitors; further: nearly all actives have a fitted effect of over 25% in size
Target sequence (P00811 whole entry, looked up): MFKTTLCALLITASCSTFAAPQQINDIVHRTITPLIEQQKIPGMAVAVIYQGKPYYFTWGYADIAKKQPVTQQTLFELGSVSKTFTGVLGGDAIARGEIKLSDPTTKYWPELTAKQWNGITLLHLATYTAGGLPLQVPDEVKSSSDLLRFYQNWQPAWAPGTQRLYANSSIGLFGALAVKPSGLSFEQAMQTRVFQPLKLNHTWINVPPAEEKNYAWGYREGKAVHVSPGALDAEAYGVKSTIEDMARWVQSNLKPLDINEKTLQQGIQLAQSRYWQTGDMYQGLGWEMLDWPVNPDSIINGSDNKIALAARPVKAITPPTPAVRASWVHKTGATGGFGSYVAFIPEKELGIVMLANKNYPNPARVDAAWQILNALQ
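AmpC (5.3 nM in the dispensed reagent) in 20 mM phosphate pH 7.0 with 0.01% (detergent screen) or 0.0001% Triton X-100 was preincubated with compounds for 15 min at room temperature. Nitrocefin was then added from an 800 uM solution, and hydrolysis was followed at 480 nm.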
Pf growth 48h: inhibits P. falciparum growth in the first generation, 48 h; P. falciparum luciferase growth in erythrocytes, 48 h; Potency, µM (highest dose often 28.7 µM), usual class: inhibitors; 310,000 compounds, 5.9% hits
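Cell-based growth assay: transgenic P. falciparum expressing firefly luciferase, cultured in red cells within RPMI 1640 containing 0.5% w/v Albumax, 24 mM bicarbonate and gentamycin. A drop in luciferase activity indicates inhibition.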
AMA1 RON2 block: inhibitors of Plasmodium falciparum AMA1-RON2 interaction | Potency, µM (doses to about 58.2 µM), actives largely listed as inhibitors | AlphaScreen AMA1-biotinylated RON2 peptide binding | 360,000 compounds, 0.2% hits; further: nearly all actives have a fitted effect of over 45% in size
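AMA1 (3D7) with his tag at 25 nM final met compounds first, then biotinylated RON2 peptide at 25 nM; detection used donor plus acceptor beads, 10 µg/mL apiece, read by AlphaScreen after 30 min at room temperature.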
AmpC inh no detg: inhibitors of E. coli AmpC beta-lactamase without detergent; P00811; AmpC nitrocefin hydrolysis, absorbance 480 nm, 0.0001% Triton; Potency, µM (highest dose often 57.1 µM), most hits filed as inhibitors; 330,000 compounds, 0.52% hits; AID 485341; further: nearly all actives have a fitted effect of over 20% in size
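AmpC (5.3 nM in the dispensed reagent) in 20 mM phosphate pH 7.0 with 0.01% (detergent screen) or 0.0001% Triton X-100 was preincubated with compounds for 15 min at room temperature. Nitrocefin was then added from an 800 uM solution, and hydrolysis was followed at 480 nm.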
Pf growth 96h: inhibits malaria parasite growth, 96 h | P. falciparum luciferase reporter growth, 96 h | Potency, µM (highest dose often 28.7 µM), actives largely listed as inhibitors | 320,000 compounds, 6.9% hits | AID 504834
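Two-generation exposure (96 h) targets delayed-death phenotype. Reporter parasites carrying integrated firefly luciferase, in red cells at 2% hematocrit and 0.05% parasitemia final, kept at 37 C, 5% CO2; luminescence loss indicates inhibition.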
Hits are given with their value; i = inactive; ? = inconclusive; nt = no result shown; ! = a repeat was not active; [ ] = another dose, or the depositor's remark. The call rests on the fitted dose curve; in most records, active means well fitted curve in the direction sought with a large enough effect; inconclusive means small, poorly fitted or top-dose-only effect, or another doubt; inactive means no such curve, though single readings can be large; an effect the other way counts as inactive or inconclusive.

SMILES	HCV inh	AmpC inh detg	Pf growth 48h	AMA1 RON2 block	AmpC inh no detg	Pf growth 96h
COc1ccc(N(CC(=O)NCc2ccncc2)S(=O)(=O)c2ccc(C)c([N+](=O)[O-])c2)cc1	i	i	1.9µM	i	i	i
COc1ccccc1CNC(=O)c1cccc(NC(=O)N2CCSc3ncccc32)c1	nt	i	nt	nt	nt	nt
COc1ccc(-c2nc3cc(C(C)C)ccc3o2)cc1NC(=O)c1ccc(C)c(Cl)c1	nt	i	nt	nt	nt	nt
Cc1ccccc1-c1noc(-c2ccc(O)cc2)n1	14.1µM	i	i	i	i	i
CC1CCCCN1S(=O)(=O)c1ccc(C(=O)Nc2sc3c(c2C(N)=O)CC(C)(C)NC3(C)C)cc1 (stereo unspecified)	nt	i	nt	nt	nt	nt
CC(=O)c1ccc(N2CCN(S(=O)(=O)c3ccc4c5c3CC(=O)N5CC(C)S4)CC2)cc1 (stereo unspecified)	?	i	3.29µM	i	i	?
Cc1ccccc1OCCn1c(=O)sc2ccccc21	i	i	13µM	i	i	i
C#CC(C)(C)NS(=O)(=O)c1cc(-c2nnc(Nc3ccc(C)cc3)c3ccccc23)ccc1C	nt	i	nt	nt	nt	nt
CNC(=S)N/N=C/c1c(C)cccc1Cl	i	i	i	i	i	13µM
Cc1cc(O)c2ccccc2c1O	nt	nt	i	nt	nt	8.49µM
CCOC(=O)C1CCN(C(=O)c2c(C)nn(-c3ccc(F)cc3)c2-n2cccc2)CC1	nt	i	nt	nt	nt	nt
CN(C)c1ccc2cc(S(=O)(=O)O)cc(O)c2c1	i	nt	nt	i	nt	nt
Cc1nn(-c2ccc(N3CCCC3)nn2)c(C)c1CCC(=O)Nc1ccc(F)c(Cl)c1	nt	i	nt	nt	nt	nt
CCCNC(=O)C(C)n1nc(C)c2c(C)n(-c3ccccc3)nc2c1=O (stereo unspecified)	nt	i	nt	nt	nt	nt
O=C(CCC1CCCN(C(=O)c2ccc3c(c2)OCO3)C1)N1CCN(c2ccccn2)CC1 (stereo unspecified)	10µM	i	?	i	i	?
O=Cc1ccc(OC(=O)CCCCC(=O)Oc2ccc(C=O)cc2)cc1	i	i	?	i	i	0.0033µM
CCN(Cc1ccccc1)C(=O)Cn1c(=O)n(-c2ccc(Cl)cc2)c(=O)c2c(C)c(C(=O)N(C)C)sc21	nt	i	nt	nt	nt	nt
Cc1ccc(NC(=O)/C(C#N)=C/c2cc(C)n(-c3ccc(Br)cc3)c2C)cc1C	nt	i	nt	nt	nt	nt
CCc1cccc(NC(=O)CSc2ncccc2C(=O)Oc2ccccc2Cl)c1	nt	i	nt	nt	nt	nt
O=C(Cc1ccc(Cl)cc1)NCCS(=O)c1ccc(Cl)cc1 (stereo unspecified)	i	i	i	i	i	1.2µM
CCCCc1ncc(CN2CCCC(C(=O)c3ccc(SC)cc3)C2)[nH]1 (stereo unspecified)	?	i	9.3µM	i	i	i[5.75 µM]
Cc1ccc(OCc2ccc(-c3nc(C#N)c(NCc4ccccc4Cl)o3)o2)cc1	nt	i	nt	nt	nt	nt
CC(C)(C)N(Cc1ccccc1)C(=O)CCc1ccccc1	i	i	?	i	i	13µM
COC(=O)[C@@]1(C)[C@H]2C(=O)N(C)C(=O)[C@H]2[C@H]2CN=C(SCc3ccc(Cl)cc3)N21	4.5µM	nt	nt	i	i	nt
Cc1ccc(CN2CC(=O)N3[C@H]4c5cc(C)ccc5OC[C@@H]4[C@H](c4ccccc4)[C@]3(C)C2=O)cc1	?	i	5.9µM	i	i	i
SMILES	HCV inh	AmpC inh detg	Pf growth 48h	AMA1 RON2 block	AmpC inh no detg	Pf growth 96h
COc1ccc2c(c1)c1c(c(=O)n(Cc3ccccc3)c(=O)n1Cc1cccc(Cl)c1)n2C	nt	i	nt	nt	nt	nt
CCn1cc(CNC(=O)c2ccc3nc(Cc4ccc(OC)cc4)oc3c2)cn1	10µM	i	i	i	i	?
COc1cc2c(cc1NC(=O)CCCN1C(=O)CCC1=O)oc1ccccc12	11µM	?	i	i	i	i
CCOc1ccccc1NC(=O)COC(=O)c1cccc(-c2ccc(OC(C)=O)cc2)c1	i	i	9.28µM	i	i	9.28µM
CC(=O)Nc1cccc(NC(=O)Cc2cccs2)c1	i	i	i	i	i	?
O=C(Nc1ccc(Cl)cc1)c1cnn2c1NC(c1ccccc1)=CC2c1ccccc1 (stereo unspecified)	nt	i	nt	nt	nt	nt
N#Cc1c(-n2ncnc2-c2ccc(F)cc2)sc2c1CCCCC2	nt	i	nt	nt	nt	nt
CC(=O)OCCNC(=O)c1cc2ccccc2oc1=O	i	i	i	i	i	1.65µM
Nc1nc(C(=O)N2CCOCC2)nn1C(=O)c1ccc(Cl)cc1	i	i	i	i	i	10µM
CCCNCC(O)COc1ccccc1C(=O)CCc1ccccc1 (stereo unspecified)	i[8.37 µM]	i	1.2µM	i	i	3.3µM!
O=C1c2ccccc2C(=Nc2ccccc2)C1c1cccc(Br)c1 (stereo unspecified)	i	i	?	i	i	4.15µM
COc1ccc(/C=N/NC(=O)Cc2n[nH]c(=O)[nH]c2=O)cc1	i	i	i	i	i	i
CCCCCOc1ccc(NC(=O)CSc2cccc3cccnc23)cc1	i	i	10µM	i	i	5.2µM
Cc1ccc(C)c(N2CCN(C(=O)Cn3c(=O)c4cccn4c4ccc(F)cc43)CC2)c1	nt	i	nt	nt	nt	nt
COc1ccccc1C(CNC(=O)c1ccc(NS(=O)(=O)c2ccc(F)c(C)c2)cc1)N1CCCC1 (stereo unspecified)	i	i	9.3µM	i	i	12µM
O=c1n(Cc2ccccc2Cl)c2sc3c(c2c2ncnn12)CCCC3	i	?	?	i	i	i
COc1ccc(NC(=O)CN2C(=O)CSc3ccc(S(=O)(=O)N(C)C)cc32)cc1Cl	nt	i	nt	nt	nt	nt
COC(=O)c1ccccc1NC(=O)Cn1c(=O)n(-c2cccc(OC)c2)c(=O)c2c(C)c(C(=O)N(C)C)sc21	nt	i	nt	nt	nt	nt
O=C(NCCc1c[nH]c2ccccc12)c1ccccc1	i	i	i	i	i	i
CCC(=O)c1ccc2c(c1)N(CCCN1CCN(CCO)CC1)c1ccccc1S2	nt	nt	2.69µM	nt	nt	4.78µM
Cc1ccccc1C(=O)Nc1ccc(CN2CCOCC2)cc1	i	i	i	i	i	i
CN(Cc1nc(-c2cccnc2)no1)S(=O)(=O)c1ccc2ccccc2c1	i	i	i	i	i	i
CC(C(=O)NC1CCCC1)N1C(=O)c2cccc3cccc1c23 (stereo unspecified)	i	i	?	i	i	2.33µM
CC(=O)c1ccc(NC(=O)C[n+]2ccc(N(C)C)cc2)cc1	i	i	?	i	i	?
O=C(C[n+]1ccccc1)Nc1ccc(Oc2ccccc2)cc1	i	i	6.57µM	i	i	i
SMILES	HCV inh	AmpC inh detg	Pf growth 48h	AMA1 RON2 block	AmpC inh no detg	Pf growth 96h
CCCCCC(=O)N[C@@H](c1ccccc1)[C@@H](O)C(=O)O[C@H]1C[C@@]2(O)[C@@H](OC(=O)c3ccccc3)C3[C@](C)(C(=O)[C@H](O)C(=C1C)C2(C)C)[C@@H](OC1OCC(O)C(O)C1O)C[C@H]1OC[C@@]31OC(C)=O (stereo partly specified)	i	?	?	i	i	0.17µM
Cc1cc(C)cc(NC(=O)c2cc(S(=O)(=O)N3CCC(C)CC3)cn2C)c1	nt	i	nt	nt	nt	nt
Cc1cc(C)c(/C=C/c2onc(C)c2S(=O)(=O)N2CCC(C(=O)NCc3ccco3)CC2)c(C)c1	nt	i	nt	nt	nt	nt
Cc1nnsc1-c1c(C(=O)Oc2ccccc2)c(C)nn1-c1ccccc1	i	i	9.28µM	i	i	13.1µM
CCCSC1=NC2(CCN(C(=O)NC3CCCCC3)CC2)N=C1c1ccc(C)cc1	nt	i	nt	nt	nt	nt
COc1ccc(OC)c(CCNC(=O)Cn2nc(C)n3c(cc4sccc43)c2=O)c1	nt	i	nt	nt	nt	nt
COc1ccc(CCNC(=O)CSc2nc3nc(C)c(Cc4ccc(C)cc4)c(C)n3n2)cc1OC	nt	i	nt	nt	nt	nt

Source: PubChem BioAssay
